In PubChem BioAssay (NCI):
Several values for one entry are separate records, joined by “and”; a condition that tells them apart may be missing. Equal entries are not always repeated. Compounds without any hit were thinned out: in the full panel of roughly 83,000, 20% have a hit.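 The endpoint reported here, percent growth, reads 100 for growth as untreated, 0 for no net growth and -100 for all cells dead.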 Values without a mark were called inactive. Activity calls are given as the source filed them. The calls were made as follows: active = growth percent below 10; inactive = the rest.

Each molecule was assayed on MDA-MB-468 breast (assay: NCI-60 one-dose screen, 48 h (100 = growth as untreated, 0 = no growth, -100 = all killed)). Conditions: 10 µM unless noted.

Compound | growth
O=C(O)CCN1CCN(c2cccc(Cl)c2)CC1 | 103%
ClC(Cl)c1nc(-c2ccccc2)nc2cc(-c3ccccc3)nn12 | 33.8%
CCCCCCCCCCCCCCn1c2ccccc2c2c3c(c4c5cc(OC)ccc5oc4c21)C(=O)NC3=O | 106%
COc1ccc(-c2n[nH]c(=O)c3nc(NC(=S)Nc4ccc(Oc5ccccc5)cc4)sc23)cc1 | 98%
Cc1cc(N(CCCNc2ccnc3cc(Cl)ccc23)Cc2ccco2)nc(Cl)n1 | 32.4%
CC[C@H]1CCC/C=C/[C@@H]2C[C@H](O)C[C@H]2[C@H](O)/C=C/C(=O)O1 | -51.5% (active)
C[C@@H]1N=C(c2ccc3ccccc3n2)Nc2nc3ccccn3c2C1=O | 107%
Cc1oc(-c2ccccc2Cl)cc1C(=O)Nc1ccc(S(N)(=O)=O)cc1 | 109%
COc1ccc(-c2cc(-c3ccc(Cl)cc3)c(C#N)c(=O)n2Cc2ccc(C(=O)Nc3ccccc3N)cc2)cc1 | 63.8%
COc1ccc(Cn2c(Br)c3c(c2Br)-c2nc(N)sc2CC3)cc1 | -5.61% (active)
COc1ccc(C2C(C#N)=C(N)Oc3c2sc2c(Br)cccc32)cc1 (stereo not given) | 3.82% (active)
COc1ccc(-c2nc3cc(Cl)c(Cl)cc3n2CC(=O)N=Nc2c(O)[nH]c3ccccc23)cc1 | 60.6%
S=C(S)N1CCCC1 | 111%
O=C1c2ccccc2C(=O)c2cc(Cn3c[n+](Cc4ccc5ccccc5c4)c4ccccc43)ccc21 | -27.6% (active)
COCCn1c(-c2csc(-c3cn(C)c4ccc(OC)cc34)n2)cc2cccnc21 | 37.9%
Cc1ccc(S(=O)(=O)NCCCNc2nccc(-c3c(-c4ccccc4)nc4sccn34)n2)cc1 | 53.8%
COc1cc(NC(=O)CCSc2nc3ccc(C)cc3c(=O)n2Cc2ccccc2)cc(OC)c1OC | 68.6%
O=C(O)c1ccccc1C(=O)c1cccc2c(F)cccc12 | 104%
Cn1cnc([N+](=O)[O-])c1S(=O)(=O)Oc1cccc2ccccc12 | 58.9%
CN1CCN(Cc2ccc(NC(=O)c3[nH]ncc3Nc3ncnc4sc5c(c34)CCCC5)cc2)CC1 | -58.7% (active)

Compound | growth
CC(=O)OC[C@]12CC[C@@H](C(=O)CBr)[C@@H]1[C@H]1CC[C@@H]3[C@@]4(C)CCCNC(C)(C)[C@@H]4CC[C@@]3(C)[C@]1(C)CC2 | -67.7% [100 µM] (active)
CCOc1nc(-c2ccccc2)cc2c(O)c(C(=O)N/N=C/c3ccccc3O)[nH]c(=O)c12 | 88.6%
CCN(CC)CCCNC(=O)c1ccc(N)cc1 | 86.2%
NCCC(=O)c1ccc(Cl)cc1 | 113%
CCc1ccccc1NC(=O)/C(C#N)=C/c1ccc(OC)cc1 | 108%
O=C1/C=C/[C@@H](O)[C@@H]2C[C@@H](O)C[C@H]2/C=C/CCC[C@H]([C@@H](O)CO)O1 | -5.34% (active)
CNC(=O)c1cnc(C)nc1-c1cc(C(C)(C)C)c(O)c(C(C)(C)C)c1 | 97.4%
CC(C)NC[C@@H](C(=O)N1CCN(c2ncnc3c2[C@H](C)C[C@H]3O)CC1)c1ccc(Cl)cc1 | -18.7% (active)
CCCCCCCCCCC(C[N+](C)(C)C/C=C/c1ccccc1)C(O)c1ccccc1 (stereo not given) | -69.4% (active)
c1ccc(-c2nc3ccccc3s2)cc1 | 96.4%
O=C(O)CCCc1ccccc1 | 109%
CS(=O)c1nccc(-c2c(-c3ccc(F)c(OCCc4ccccc4)c3)nc3sccn23)n1 (stereo not given) | -39.4% (active)
CC(=O)Nc1nc(C(=O)N2N=C(C)/C(=C/c3ccccc3)C2=O)cs1 | 103%
CC[C@H](Nc1cc(C)nc(N)n1)c1nc2cccc(NCc3ccc(C(=O)NO)cc3)c2c(=O)n1-c1ccccc1 | -10.6% (active)
CCCCCCOc1ccc(C2(Cl)c3ccccc3N(C)c3ccccc32)cc1 | 50.3%
COc1ccc(C(Cc2ccccc2)NCCN2CCOCC2)cc1 (stereo not given) | 99.6%
COc1ccc(C(=O)C(O)c2ccc(OC)cc2)cc1 (stereo not given) | 101% and 96.3%
O=C(NC(CSSCC(NC(=O)c1ccccc1)C(=O)O)C(=O)O)c1ccccc1 (stereo not given) | 111%
CCOC(=O)Nc1ccc(-c2nc(-c3cccc(O)c3)c(-c3ccnc(Br)c3)[nH]2)cc1 | 10.7%
CCCCCC(=O)N1c2ccccc2NC2=C(C(=O)CC(c3ccc(OC)c(OC)c3)C2)C1c1ccc(C(F)(F)F)cc1 (stereo not given) | 14.2%
